{"source": "PubChem BioAssay (EPA / NIEHS)", "key": {"[1]": {"read-out": "Transforming growth factor beta 1 (TGFb1), TGFB1 (gene 7040)", "test": "BSK_KF3CT_TGFb1: BioMAP Diversity Plus: KF3CT Assay for Transforming growth factor beta 1 (TGFb1) Biomarker Activity (AID 2283072)", "settings": "primary human keratinocytes with fibroblasts; actives raise or lower the signal", "procedure,_shortened": "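ELISA quantifies TGF-b1 at 24 h post-dose in a primary human skin co-culture of keratinocytes and fibroblasts, with gain or loss judged against DMSO. Parallel SRB total-protein staining flags overt cytotoxicity.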"}, "[2]": {"read-out": "C-C motif chemokine 2 (Homo sapiens) (UniProt P13500)", "test": "BSK_KF3CT_MCP1: BioMAP Diversity Plus: KF3CT Assay for Monocyte Chemoattractant Protein 1 (MCP1/CCL2) Biomarker Activity (AID 2283073)", "settings": "primary human keratinocytes with fibroblasts; actives raise or lower the signal", "procedure,_shortened": "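Keratinocytes and foreskin fibroblasts were co-cultured, dosed with chemical, and sampled 24 h later. MCP-1 was quantified by ELISA, and the endpoint was analyzed with bidirectional fitting using DMSO as negative control.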"}, "[3]": {"read-out": "Matrix Metallopeptidase 9 (MMP9), MMP9 (gene 4318)", "test": "BSK_KF3CT_MMP9: BioMAP Diversity Plus: KF3CT Assay for Matrix Metallopeptidase 9 (MMP9) Biomarker Activity (AID 2283074)", "settings": "primary human keratinocytes with fibroblasts; actives raise or lower the signal", "procedure,_shortened": "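MMP-9 quantified by ELISA after 24 h chemical treatment of primary human skin keratinocyte/fibroblast co-cultures; gain or loss fitted against DMSO, with parallel SRB staining (0.1% SRB, 560 nm) for overt cytotoxicity.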"}, "[4]": {"read-out": "urokinase plasminogen activator (uPA), PLAU (gene 5328)", "test": "BSK_KF3CT_uPA: BioMAP Diversity Plus: KF3CT Assay for urokinase plasminogen activator (uPA) Biomarker Activity (AID 2283075)", "settings": "primary human keratinocytes with fibroblasts; actives raise or lower the signal", "procedure,_shortened": "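ELISA read-out of uPA 24 h after dosing human skin keratinocytes co-cultured with foreskin fibroblasts. Signal change fitted both ways relative to DMSO; sulforhodamine B on parallel cultures marks overt cytotoxicity.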"}, "[5]": {"read-out": "CD40, CD40 (gene 958)", "test": "BSK_LPS_CD40: BioMAP Diversity Plus: LPS Assay for CD40 Biomarker Activity (AID 2283076)", "settings": "primary human HUVEC with PBMC; actives raise or lower the signal", "procedure,_shortened": "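CD40 signal, measured by ELISA, is fitted in both directions relative to DMSO vehicle. The system is an LPS-driven human vascular primary co-culture of endothelial cells and PBMC, sampled 24 h after compound addition.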"}, "[6]": {"read-out": "E-selectin (Homo sapiens) (UniProt P16581)", "test": "BSK_LPS_Eselectin: BioMAP Diversity Plus: LPS Assay for Eselectin Biomarker Activity (AID 2283077)", "settings": "primary human HUVEC with PBMC; actives raise or lower the signal", "procedure,_shortened": "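Signal of E-selectin, detected by ELISA, served as the endpoint; cells were umbilical vein endothelium with PBMC, read 24 h after treatment. DMSO defined baseline, and both increases and decreases were fitted.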"}, "[7]": {"read-out": "Interleukin-8 (IL8), CXCL8 (gene 3576)", "test": "BSK_LPS_IL8: BioMAP Diversity Plus: LPS Assay for Interleukin-8 (IL8) Biomarker Activity (AID 2283078)", "settings": "primary human HUVEC with PBMC; actives raise or lower the signal", "procedure,_shortened": "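Endothelial cells and PBMC from human donors are co-cultured, treated with chemicals and LPS, then assayed for IL-8 by ELISA after 24 h. Parallel SRB staining (0.1% SRB after 10% TCA fixation, 560 nm) flags cytotoxicity.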"}, "[8]": {"test": "BSK_LPS_SRB: Viability Assessment in the BioMAP Diversity Plus: LPS Assay (AID 2283079);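 further: total protein by sulforhodamine B absorbance as a cytotoxicity measure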", "settings": "primary human HUVEC with PBMC", "procedure,_shortened": "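Overt cytotoxicity was gauged by sulforhodamine B total-protein staining in a primary human vascular endothelial and mononuclear cell co-culture 24 h post-dosing. Activity was fitted in both directions relative to DMSO.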"}, "[9]": {"read-out": "Interleukin-1 alpha (IL1a), IL1A (gene 3552)", "test": "BSK_LPS_IL1a: BioMAP Diversity Plus: LPS Assay for Interleukin-1 alpha (IL1a) Biomarker Activity (AID 2283080)", "settings": "primary human HUVEC with PBMC; actives raise or lower the signal", "procedure,_shortened": "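Measured: IL-1 alpha via ELISA at 24 h in LPS-activated human umbilical vein endothelium–PBMC co-culture. Baseline: DMSO, bidirectional fitting.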"}, "[10]": {"read-out": "Monocyte Chemoattractant Protein-1 (MCP1), CCL2 (gene 6347)", "test": "BSK_LPS_MCP1: BioMAP Diversity Plus: LPS Assay for Monocyte Chemoattractant Protein-1 (MCP1) Biomarker Activity (AID 2283081);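 on AC50: secreted MCP-1 protein quantified by ELISA in culture supernatant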", "settings": "primary human HUVEC with PBMC; actives raise or lower the signal", "procedure,_shortened": "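LPS-stimulated HUVEC/PBMC co-culture; chemical, 24 h; MCP-1 by ELISA; bidirectional fit vs DMSO; cytotoxicity via SRB (0.1% stain, 10% TCA fix, 560 nm) in parallel wells.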"}, "[11]": {"test": "BSK_LPS_PGE2: BioMAP Diversity Plus: LPS Assay for Prostaglandin E2 (PGE2) Biomarker Activity (AID 2283082)", "settings": "primary human HUVEC with PBMC; actives raise or lower the signal", "procedure,_shortened": "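PGE2 release measured by ELISA in an LPS-activated co-culture of human umbilical vein endothelial cells and peripheral blood mononuclear cells, read at 24 h post-dosing. DMSO served as baseline for bidirectional curve fitting.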"}, "[12]": {"read-out": "Macrophage colony-stimulating factor (MCSF), CSF1 (gene 1435)", "test": "BSK_LPS_MCSF: BioMAP Diversity Plus: LPS Assay for Macrophage colony-stimulating factor (MCSF) Biomarker Activity (AID 2283083)", "settings": "primary human HUVEC with PBMC; actives raise or lower the signal", "procedure,_shortened": "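Compound is added to a human vascular primary co-culture of umbilical vein endothelium and blood mononuclear cells. After 24 h, M-CSF is quantified by ELISA. Signal changes are fitted in both directions against DMSO.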"}, "[13]": {"read-out": "Tissue Factor, F3 (gene 2152)", "test": "BSK_LPS_TissueFactor: BioMAP Diversity Plus: LPS Assay for Tissue Factor Biomarker Activity (AID 2283084)", "settings": "primary human HUVEC with PBMC; actives raise or lower the signal", "procedure,_shortened": "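In this co-culture system of umbilical vein endothelium with PBMC, stimulated with LPS, cell-surface CD142 is detected by ELISA at 24 h. Endpoint values derive from bidirectional fitting, DMSO serving as baseline.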"}, "[14]": {"read-out": "Tumor necrosis factor (Homo sapiens) (UniProt P01375)", "test": "BSK_LPS_TNFa: BioMAP Diversity Plus: LPS Assay for Tumour Necrosis Factor alpha (TNFa) Biomarker Activity (AID 2283085)", "settings": "primary human HUVEC with PBMC; actives raise or lower the signal", "procedure,_shortened": "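TNFa was quantified by ELISA in LPS-activated co-cultures of human endothelial cells and PBMC, 24 h post-dosing. Both increases and decreases versus DMSO were fitted.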"}, "[15]": {"read-out": "CD38, CD38 (gene 952)", "test": "BSK_SAg_CD38: BioMAP Diversity Plus: SAg Assay for CD38 Biomarker Activity (AID 2283087)", "settings": "primary human HUVEC with PBMC; actives raise or lower the signal", "procedure,_shortened": "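CD38 quantified by ELISA (fluorescence) in a superantigen-activated endothelial cell–PBMC co-culture at 24 h post-dose. Activity fitted in both directions relative to DMSO; parallel SRB and Alamar Blue cytotoxicity read-outs.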"}, "[16]": {"read-out": "CD40, CD40 (gene 958)", "test": "BSK_SAg_CD40: BioMAP Diversity Plus: SAg Assay for CD40 Biomarker Activity (AID 2283088)", "settings": "primary human HUVEC with PBMC; actives raise or lower the signal", "procedure,_shortened": "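Fluorescence ELISA read-out of CD40 from umbilical vein endothelium plus peripheral blood mononuclear cells, sampled 24 h after dosing. Values come from bidirectional curve fitting with DMSO as baseline.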"}, "[17]": {"read-out": "CD69, CD69 (gene 969)", "test": "BSK_SAg_CD69: BioMAP Diversity Plus: SAg Assay for CD69 Biomarker Activity (AID 2283089)", "settings": "primary human HUVEC with PBMC; actives raise or lower the signal", "procedure,_shortened": "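Values derive from bidirectional fitting relative to DMSO vehicle. Cells: umbilical vein endothelium plus peripheral blood mononuclear cells, treated 24 h before fluorescent ELISA for CD69.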"}, "[18]": {"read-out": "Monocyte Chemoattractant Protein-1 (MCP1), CCL2 (gene 6347)", "test": "BSK_SAg_MCP1: BioMAP Diversity Plus: SAg Assay for Monocyte Chemoattractant Protein-1 (MCP1) Biomarker Activity (AID 2283090)", "settings": "primary human HUVEC with PBMC; actives raise or lower the signal", "procedure,_shortened": "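Values derive from bidirectional fitting of ELISA-measured MCP1 against DMSO controls. Readings were taken 24 h after dosing human vascular endothelial cells co-cultured with peripheral blood mononuclear cells under superantigen stimulation.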"}, "[19]": {"read-out": "E-selectin (Homo sapiens) (UniProt P16581)", "test": "BSK_SAg_Eselectin: BioMAP Diversity Plus: SAg Assay for Eselectin Biomarker Activity (AID 2283091)", "settings": "primary human HUVEC with PBMC; actives raise or lower the signal", "procedure,_shortened": "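Primary human endothelial cells and peripheral blood mononuclear cells were co-cultured and exposed to chemical for 24 hours. E-selectin levels were then quantified by ELISA, with bidirectional curve fitting normalised to DMSO controls.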"}}, "note": "Several values for one entry are separate records, joined by “and”; a condition that tells them apart may be missing. Identical values can stand only once. Some structures have more than one record in an assay (separate samples or runs), and their calls can disagree. Activity calls are given as the source filed them. How the source made its calls: active means hit-call score of the fitted dose curve at least 0.9, where 1 is the maximum; inactive means score below 0.9.", "data": [{"smiles": "CC(C)CCCCCCOC(=O)CCCCC(=O)OCCCCCCC(C)C", "values": [{"measurement": "outcome", "setting": "[1]", "result": "inactive"}, {"measurement": "outcome", "setting": "[2]", "result": "inactive"}, {"measurement": "outcome", "setting": "[3]", "result": "inactive"}, {"measurement": "outcome", "setting": "[4]", "result": "inactive"}, {"measurement": "outcome", "setting": "[5]", "result": "inactive"}, {"measurement": "outcome", "setting": "[6]", "result": "inactive"}, {"measurement": "outcome", "setting": "[7]", "result": "inactive"}, {"measurement": "outcome", "setting": "[8]", "result": "inactive"}, {"measurement": "outcome", "setting": "[9]", "result": "inactive"}, {"measurement": "outcome", "setting": "[10]", "result": "inactive"}, {"measurement": "outcome", "setting": "[11]", "result": "inactive"}, {"measurement": "outcome", "setting": "[12]", "result": "inactive"}, {"measurement": "outcome", "setting": "[13]", "result": "inactive"}, {"measurement": "outcome", "setting": "[14]", "result": "inactive"}, {"measurement": "outcome", "setting": "[15]", "result": "inactive"}, {"measurement": "outcome", "setting": "[16]", "result": "inactive"}, {"measurement": "outcome", "setting": "[17]", "result": "inactive"}, {"measurement": "outcome", "setting": "[18]", "result": "inactive"}, {"measurement": "outcome", "setting": "[19]", "result": "inactive"}]}, {"smiles": "OCCC(F)(F)C(F)(F)C(F)(F)C(F)(F)C(F)(F)C(F)(F)C(F)(F)C(F)(F)F", "values": [{"measurement": "outcome", "setting": "[1]", "result": "inactive"}, {"measurement": "AC50", "setting": "[2]", "result": "20.1 µM (active) and 18 µM (active)"}, {"measurement": "outcome", "setting": "[2]", "result": "inactive"}, {"measurement": "AC50", "setting": "[3]", "result": "13.6 µM (active) and 12.2 µM (active)"}, {"measurement": "outcome", "setting": "[3]", "result": "inactive"}, {"measurement": "AC50", "setting": "[4]", "result": "17.1 µM (active) and 19.1 µM (active)"}, {"measurement": "outcome", "setting": "[4]", "result": "inactive"}, {"measurement": "AC50", "setting": "[5]", "result": "30.6 µM (active) and 29.1 µM (active)"}, {"measurement": "outcome", "setting": "[5]", "result": "inactive"}, {"measurement": "AC50", "setting": "[7]", "result": "30 µM (active)"}, {"measurement": "outcome", "setting": "[7]", "result": "inactive"}, {"measurement": "AC50", "setting": "[8]", "result": "15.8 µM (active) and 17.4 µM (active)"}, {"measurement": "outcome", "setting": "[8]", "result": "inactive"}, {"measurement": "AC50", "setting": "[9]", "result": "18.7 µM (active) and 23.8 µM (active)"}, {"measurement": "outcome", "setting": "[9]", "result": "inactive"}, {"measurement": "AC50", "setting": "[10]", "result": "30.8 µM (active) and 21.8 µM (active)"}, {"measurement": "outcome", "setting": "[10]", "result": "inactive"}, {"measurement": "outcome", "setting": "[11]", "result": "inactive"}, {"measurement": "AC50", "setting": "[13]", "result": "45.6 µM (active)"}, {"measurement": "outcome", "setting": "[13]", "result": "inactive"}, {"measurement": "AC50", "setting": "[14]", "result": "47.6 µM (active)"}, {"measurement": "outcome", "setting": "[14]", "result": "inactive"}, {"measurement": "AC50", "setting": "[15]", "result": "29.1 µM (active) and 27.8 µM (active)"}, {"measurement": "outcome", "setting": "[15]", "result": "inactive"}, {"measurement": "AC50", "setting": "[16]", "result": "29.1 µM (active) and 23.8 µM (active)"}, {"measurement": "outcome", "setting": "[16]", "result": "inactive"}, {"measurement": "AC50", "setting": "[17]", "result": "26 µM (active) and 38.3 µM (active)"}, {"measurement": "outcome", "setting": "[17]", "result": "inactive"}, {"measurement": "AC50", "setting": "[18]", "result": "43 µM (active) and 23.1 µM (active)"}, {"measurement": "outcome", "setting": "[18]", "result": "inactive"}, {"measurement": "AC50", "setting": "[19]", "result": "39.2 µM (active) and 31.9 µM (active)"}, {"measurement": "outcome", "setting": "[19]", "result": "inactive"}]}]}
